In the library only some 21% were active in any assay of this set; here they are far more common.
NS1 function inh: blocks influenza NS1 protein function. Potency, µM (highest dose often 46.1 µM), for inactives: at the highest dose activity, positive = more growth. hit rate 0.4% among 270,000. AID 2326; further: potency means the concentration at half of the fitted maximal effect; actives are rising curves; nearly all actives have a fitted effect of over 50% in size
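S. cerevisiae expressing influenza A NS1, grown in glucose, washed, then diluted 1:100 into pH 6.0 -URA galactose medium with 23 nl compound. Growth recovery read as OD600; NS1-free strain serves as control.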
Shiga toxin inh: inhibitors of Shiga toxin in Vero cells | Vero cells, Shiga toxin protein synthesis inhibition reporter | inhibition, % at 38.7 µM | hit rate 9.2% among 290,000; in the data active means inhibition mostly above about 28%, no sharp cut-off; inactive means mostly below about 43%; further: 0% is about no effect
Pf growth 48h: P. falciparum growth inhibition at 48 hours (one generation). P. falciparum luciferase growth in erythrocytes, 48 h. Potency, µM (titrated, usually from 28.7 µM), for the others: top-dose activity change, negative = inhibition, actives largely listed as inhibitors. hit rate 5.9% among 310,000; active means well fitted inhibition curve with a large enough effect; inconclusive means small, poorly fitted or top-dose-only effect, or another doubt; inactive means no such curve, though single readings can be large or run the other way; further: potency means the concentration at half of the fitted maximal effect; on the % scale 0 is the no-effect control and ±100 the full control effect
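Cell-based growth assay: transgenic P. falciparum expressing firefly luciferase, cultured in red cells within RPMI 1640 containing 0.5% w/v Albumax, 24 mM bicarbonate and gentamycin. A drop in luciferase activity indicates inhibition.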
Pf growth 96h: inhibits malaria parasite growth, 96 h; P. falciparum luciferase reporter growth, 96 h; Potency, µM (titrated, usually from 28.7 µM), for the others: top-dose activity change, negative = inhibition, actives largely listed as inhibitors; hit rate 6.9% among 320,000; active means well fitted inhibition curve with a large enough effect; inconclusive means small, poorly fitted or top-dose-only effect, or another doubt; inactive means no such curve, though single readings can be large or run the other way; further: potency means the concentration at half of the fitted maximal effect; on the % scale 0 is the no-effect control and ±100 the full control effect
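Luminescence readout: decreased luciferase signal marks inhibited growth of reporter-expressing P. falciparum in infected red cells (2% hematocrit, 0.05% parasitemia final), exposed to compound two generations (96 h, 37 C, 5% CO2).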
CHX counter: affects cycloheximide protein synthesis inhibition readout, counter-screen. max response, %. hit rate 12% among 300,000. cell reporter, cycloheximide protein synthesis inhibition counterscreen; in the data active means max response mostly above about 13%, no sharp cut-off; inactive means mostly below about 14%; further: read at 38.3 µM for the half of the compounds with a filed dose; 0% is about no effect
Flu NS1 inh: influenza NS1 function inhibition validation; influenza NS1 function cell assay, 15-point titration; activity change, negative = inhibition, % at 32.9 µM; 1,400 tested, under 10 active; shares compounds with NS1 function inh; further: 0% is about no effect
Flu PR8 replic: influenza NS1 inhibitors: inhibition of influenza A/PR/8/34 replication | MDCK infected influenza A/PR/8/34, virus titer TCID50; hits give low values | hit rate 30% among 95 | virus titer (log TCID50), log10 TCID50 at 5 µM | shares compounds with NS1 function inh; call rule not given here
An asterisk follows results filed as active; ? = inconclusive; . = not tested or not shown. Unless noted, the call rests on the fitted dose curve.

SMILES	NS1 function inh	Shiga toxin inh	Pf growth 48h	Pf growth 96h	CHX counter	Flu NS1 inh	others
O=c1ccc(Cl)n[nH]1	7.94µM*	23.4	-5.4%	77.0%	-1.4	14.2
CCS(=O)(=O)c1ccc(O)c(NC(=O)CC2(CC(=O)O)CCCC2)c1	-1.4%	18.9	0.9%	4.7%	-3.3	.
O=C(Nc1ccccc1C(=O)O)c1cccc(NS(=O)(=O)c2ccc(Br)cc2)c1	7.94µM*	.	30.8%	-19.9%	-2.1	33.2
Cc1c(N/N=C(\C#N)C(=O)c2ccc(Cl)cc2)c(=O)n(-c2ccccc2)n1C	?	14.9	11.7µM*	113.2%	-0.4	?
CCC1CCCN1Cn1cnc2c([nH]c3ccc(C)cc32)c1=O (configuration not stated)	?	15.5	-13.2%	33.6%	3.7	-22.5
N#C/C(=C\c1cn(CCOc2ccccc2)c2ccccc12)C(=O)NCc1ccco1	?	12.9	?	3.7%	16.0*	-15.0
COC(CNC(=O)c1ccc(Cn2c(=S)[nH]c3cc4c(cc3c2=O)OCO4)cc1)OC	6.31µM*	-19.6	?	?	7.1	16.0
CC(C)OC(=O)/C(=C\C=C\c1ccccc1)NC(=O)c1ccccc1	?	14.5	11.7µM*	10.2%	8.6	-3.0
O=C(c1cccc(F)c1)N1CCc2ccccc2C1	?	55.5*	14.5%	43.6%	40.1*	-25.8
COc1ccc(Br)cc1C1CC(=O)N2CN(Cc3ccccc3)CSC2=C1C#N (configuration not stated)	11.2µM*	-10.8	.	20.3%	-1.5	-15.5
Cc1ccc(C(=O)Nc2ccccc2C(=O)O)cc1S(=O)(=O)NC1CCCCC1	14.1µM*	4.5	2.0%	0.0%	8.3	30.5	Flu PR8 replic=7.66
COc1ccccc1-n1c(SCC(=O)NCc2ccc3c(c2)OCO3)nc2cc([N+](=O)[O-])ccc21	12.6µM*	5.7	?	?	-1.8	0.5
C/C=C\C=C/C(=O)Nc1cccc(C2=NOC3(C2)C[C@@H](C(N)=O)N(C(=O)c2ccccc2)C3)c1 (some centres not stated)	1µM*	-5.0	51.3%	?	-3.4	-11.5
C[n+]1ccn(CC(=O)c2ccc(Cl)cc2)c1	-1.4%	-12.9	-29.2%	17.3%	-3.0	.
COCCn1c(=NC(=O)c2cc(-c3cccs3)nc3ccccc23)sc2cc(S(N)(=O)=O)ccc21	11.2µM*	-1.0	2.2%	-15.8%	1.0	25.6
NCC(=O)O	.	3.1	.	.	-5.5	.
CC(C)OC(=O)c1cc2c(ccn2C)n1CC(=O)N(Cc1ccccc1)c1ccccc1	11.2µM*	45.4	?	?	-1.7	-27.9
CCOC(=O)CSc1nc2ccc(N3CCOCC3)cc2c(=O)n1Cc1ccccc1	1µM*	51.3	.	?	18.2*	5.3
CC(=O)N1CCN(Cc2nc3cc([N+](=O)[O-])ccc3n2C)CC1	5.4%	4.0	14.3%	26.4%	-1.4	.
CCOC(=O)/C(N)=C/c1ncc(C(F)(F)F)cc1Cl	-1.8%	-6.3	3.2%	14.0%	13.2	.
O=C(COC(=O)/C=C/c1ccc2c(c1)OCO2)NC1CC1	-27.9%	32.1	25.0%	49.1%	7.7	.
Cc1nnc(C)n1N	.	-9.7	172.5%	26.3%	5.7	.
Cc1ccc(C(=O)Nc2ccccc2C(=O)NCc2ccco2)cc1S(=O)(=O)N1CCCCC1	10µM*	52.3*	6.57µM*	47.2%	31.2*	-10.8
COc1ccc(OCC(=O)Nc2cccc(C(C)=O)c2)cc1	-13.1%	-9.4	.	25.9%	-1.3	.
NC(=S)N/N=C1\CC(c2ccc3c(c2)OCCCO3)Oc2ccc(F)cc21 (configuration not stated)	2µM*	33.1	?	?	14.6	0.8
SMILES	NS1 function inh	Shiga toxin inh	Pf growth 48h	Pf growth 96h	CHX counter	Flu NS1 inh	others
O=C1CC(c2ccccc2Cl)c2c(sc3c(=O)[nH]c(CCl)nc23)N1 (configuration not stated)	0.0%	-0.7	-17.4%	?	-1.0	.
CCN(CC)C(=O)CSc1nnc(-c2ccccn2)n1-c1ccc(C)c(C)c1	-1.9%	-2.6	-28.7%	.	0.4	.
CCn1c2ccccc2c2cc(NC(=O)COC(=O)c3cccc(S(=O)(=O)NC)c3)ccc21	10µM*	-3.1	31.1%	52.4%	4.7	1.9	Flu PR8 replic=7.33*
O=C(Cn1c2[n+](c3ccc(C(F)(F)F)cc31)CCCCC2)c1ccc2c(c1)OCCO2	7.2%	-9.6	?	?	4.9	.
Cc1ccc(C(=O)CSc2nnc(CNc3nc(-c4ccccc4)cs3)n2C)cc1	3.16µM*	24.5	?	13.1µM*	18.6	-16.0
O=C(Nc1ccc(-c2cnco2)cc1)c1ccc(Cl)cc1	0.6%	13.8	31.5%	17.0%	9.7	.
COc1ccccc1C(=O)NCCn1cc(SCC(=O)Nc2cc(C)on2)c2ccccc21	-5.9%	4.6	?	-0.7%	5.1	.
COc1ccc(C(=O)CSc2nnc(-c3ccccn3)n2Cc2ccco2)cc1	?	17.2	?	?	-4.4	-8.5
N#CCC(=O)NN=C1CCCCCCCCCCC1	1.78µM*	9.2	1.9%	0.7%	5.7	4.0
CCN(CC)CCNC(=O)c1ccc2c(c1)NC(=O)c1ccccc1S2	-3.5%	-4.4	?	?	1.1	.
CCC(CO)NC(=O)[C@@H]1C=C2c3cccc4[nH]cc(c34)C[C@H]2N(C)C1 (some centres not stated)	35.5µM*	.	.	.	.	4.4
COc1ccc(C2=Nc3cccc4cccc(c34)N2)cc1	3.55µM*	18.5	0.1%	?	4.7	-3.8
Cc1cc(C)nc(SCC(=O)Nc2ncc(Cc3cccc(Cl)c3Cl)s2)n1	1.0%	-5.1	-18.6%	21.7%	-1.6	.
Cn1c(SCCOc2ccccc2Cl)nnc1-c1cccs1	?	38.7*	-21.5%	?	25.9*	?
CC1(C)OC(=O)C(=CNCCc2ccc(O)cc2)C(=O)O1	.	-23.1	3.9%	16.7%	9.4	.
COc1ccccc1-c1nc(C#N)c(NCCCn2ccnc2)o1	1.0%	-7.8	-17.0%	-19.8%	-2.4	.
Cc1ccc(C(=O)Nc2ccccc2C(=O)O)cc1S(=O)(=O)Nc1ccccc1	15.8µM*	-9.5	0.8%	13.8%	-1.4	28.2
C/C=C/C1=CC(=O)C[C@H](c2ccc(F)cc2)C1	.	.	41.4%	?	.	.

Assay outcomes: PubChem BioAssay, National Center for Advancing Translational Sciences (NCATS)
